Screens (PubChem)
TROY signal inh = inhibitors of TROY-driven NF-kB signaling, primary screen, Q293 LMP1-TROYcd cells, NF-kB luciferase, uHTS | Q293 LMP1-TROYcd NF-kB luciferase reporter, 4 h | inhibition, % at 10 µM | actives 0.98% (n = 360,000);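 active = compounds whose plate-normalised and pattern-corrected inhibition of the luciferase reporter signal at the single screening dose is 50% or more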
LMP1 NFkB inh = EBV LMP1-driven NF-kappaB luciferase reporter inhibitors, primary screen, cell-based, luminescence, single point. inhibition, % at 12.5 µM. actives 0.69% (n = 350,000). LMP1-induced NF-kappaB luciferase reporter cells; in the data active = inhibition above about 41%; inconclusive = no clear call, values can overlap the other calls;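 note: 0% = neutral control wells and 100% = reference inhibitor control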
LGR2 inh = inhibitors of bursicon-induced LGR2 CRE-luciferase signal, primary screen, cell-based, HEK293, CRE-luciferase reporter, bursicon stimulation. bursicon-stimulated, 4 h. actives 0.35% (n = 380,000). inhibition, % at 9.99 µM. AID 720647, 2013;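 active = drop in luminescence signal, shown as inhibition above about 50% in the replicate tests, limit read from the data, passing the limit was not always enough; inconclusive = probably only some replicates passing the limit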;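 note: agonist challenge used bursicon conditioned medium at about half maximal strength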
PAX8 inh HTS = inhibitors of PAX8-driven TPO luciferase reporter, primary screen, RMG-I cells, single concentration | SteadyGlo, 24 h | inhibition, % at 12.6 µM | actives 1.2% (n = 360,000) | AID 652154, 2013;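 active = mean replicate inhibition at least 60% with every replicate also reaching 60%; inconclusive = only one of the two criteria is met; inactive = mean below 60% and not all replicates reaching 60%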;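 note: luciferase light reporting Pax8 driven TPO promoter activity; plate controls were median of neutral control wells for no effect and mitoxantrone controls for full effect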
TWEAK Fn14 block = inhibitors of TWEAK-Fn14 signaling, primary screen, luciferase reporter cells, uHTS | TWEAK-stimulated Fn14 reporter cells, luciferase luminescence, 8 h | inhibition, % at 10 µM | actives 2% (n = 360,000); in the data active = inhibition above about 50%
EWS-Fli block = EWS/Fli-driven NR0B1 reporter inhibitors, primary screen, A673 cells, NR0B1 luciferase, luminescence, MLPCN library; viability-normalised; actives 0.67% (n = 350,000); inhibition, % at 12.6 µM;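 active = mean inhibition of at least 50% after viability correction, with every replicate also passing that limit; inconclusive = mean reaches 50% but only one of two replicates passes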;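 note: firefly luciferase signal divided by Alamar Blue viability fluorescence both relative to DMSO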
* marks the source's active call; other numbers are inactive results. The list is not random: actives were taken first. Their share in the collection is about 3.2%.

Results for Cc1ccccc1NC(=S)N/N=C/c1ccc(O)cc1O ?
TROY signal inh: 21; LMP1 NFkB inh: -23; LGR2 inh: -84; PAX8 inh HTS: -149; TWEAK Fn14 block: -26; EWS-Fli block: -48

What do the screens show for `O=C(C[C@@H]1C=C[C@@H](NC(=O)C2CCOCC2)[C@H](CO)O1)Nc1ccc(-c2ccccc2)cc1`?
LGR2 inh: 1; PAX8 inh HTS: -3; EWS-Fli block: -3

What do the screens show for `CC1CCc2nc(NC(=O)c3ccco3)sc2C1` (configuration not stated)?
TROY signal inh: 66*; LMP1 NFkB inh: 60*; TWEAK Fn14 block: 96*

How did NC(=S)NN=Cc1nccc2c(N)cccc12 do in these assays?
TROY signal inh: -3; LMP1 NFkB inh: 76*; LGR2 inh: 22; PAX8 inh HTS: -10; TWEAK Fn14 block: 12; EWS-Fli block: -5

Results for Cc1ccnc(Nc2nc(-c3ccccc3)cs2)c1 ?
TROY signal inh: 8; LMP1 NFkB inh: -54; LGR2 inh: 17; PAX8 inh HTS: -181; TWEAK Fn14 block: 53*; EWS-Fli block: -109

Results for COCCNC(=O)C[C@H]1C[C@@H]2c3cc(NS(=O)(=O)c4ccccc4)ccc3O[C@@H]2[C@H](CO)O1 ?
LGR2 inh: -2; PAX8 inh HTS: -13; EWS-Fli block: -7

How did COc1ccc(S(=O)(=O)Nc2ccc3c(c2)C(=O)N([C@@H](C)CO)C[C@H](C)[C@H](CN(C)C)OCCCC[C@H](C)O3)cc1 do in these assays?
LGR2 inh: 5; PAX8 inh HTS: 4

Results for COc1ccc(C(=O)/C=C/c2cc(OC)c(O)c(OC)c2)c(F)c1 ?
TROY signal inh: 6; LMP1 NFkB inh: 18; LGR2 inh: 22; PAX8 inh HTS: -6; TWEAK Fn14 block: 56*

Results for Cc1ccc(N=c2c([N+](=O)[O-])nn(-c3ccc4c(c3)OCCO4)n2O)cc1F ?
TROY signal inh: 91*; LMP1 NFkB inh: 49*; LGR2 inh: 35; PAX8 inh HTS: 7; TWEAK Fn14 block: 100*; EWS-Fli block: 39

What do the screens show for `Cc1noc(C)c1NC(=O)N(C)C[C@H]1Oc2c(NS(=O)(=O)c3cccs3)cccc2C(=O)N([C@@H](C)CO)C[C@H]1C`?
LGR2 inh: -18; EWS-Fli block: -4

What do the screens show for `Clc1ccc(C2Nc3cccc4cccc(c34)N2)c(Cl)c1`?
TROY signal inh: 7; LMP1 NFkB inh: -11; PAX8 inh HTS: 16; TWEAK Fn14 block: 24; EWS-Fli block: 2

How did C[C@@H]1CN([C@@H](C)CO)C(=O)Cc2cc(NC(=O)NC3CCCCC3)ccc2O[C@H]1CN(C)S(C)(=O)=O do in these assays?
LGR2 inh: -16; PAX8 inh HTS: -1; EWS-Fli block: 1

Results for CC(=O)c1cccc(NC(=O)Nc2ccc3c(c2)N(C)C(=O)CS3)c1 ?
TROY signal inh: 68*; LMP1 NFkB inh: 11; LGR2 inh: 5; TWEAK Fn14 block: 82*

Results for N#C[C@@H]1[C@@H](c2ccc(C3=CCCC3)cc2)[C@H](CO)N1c1nc(-c2ccccc2)cs1 ?
LGR2 inh: -26; PAX8 inh HTS: 0; EWS-Fli block: 6

Results for O=S(=O)(c1ccccc1)N1CC2(C1)[C@H](c1ccccc1)[C@H](CO)N2CC1CCCC1 ?
LGR2 inh: 29; PAX8 inh HTS: 47; EWS-Fli block: 1

What do the screens show for `COc1cc(/C=C/C(=O)c2ccc(NS(=O)(=O)c3ccc(C)cc3)cc2)cc(OC)c1O`?
TROY signal inh: 0; LMP1 NFkB inh: 3; LGR2 inh: 47; PAX8 inh HTS: 81*; TWEAK Fn14 block: 60*

Results for Cc1cc(N2CCN(S(=O)(=O)c3ccc(Cl)cc3)CC2)c2ccccc2n1 ?
TROY signal inh: 53*; LMP1 NFkB inh: -7; TWEAK Fn14 block: 31

How did Cc1ccc(-n2c(O)c(/C=N/Nc3ccc(S(=O)(=O)N4CCOCC4)cc3[N+](=O)[O-])c3ccccc3c2=O)c(C)c1 do in these assays?
TROY signal inh: 42; LMP1 NFkB inh: 6; LGR2 inh: 45; PAX8 inh HTS: 24; TWEAK Fn14 block: 82*; EWS-Fli block: 15

What do the screens show for `COc1ccc(CN(C)C[C@H]2Oc3ccc(NC(=O)Cc4cn(C)c5ccccc45)cc3C(=O)N([C@@H](C)CO)C[C@@H]2C)cc1`?
LGR2 inh: -20; PAX8 inh HTS: 17; EWS-Fli block: -7

Results for COc1ccc(NC(=O)N2CC(=O)N3[C@H](C2)[C@H](c2ccc(/C=C/c4ccccc4)cc2)[C@@H]3CO)cc1 ?
LGR2 inh: 1; PAX8 inh HTS: 105*; EWS-Fli block: -3

What do the screens show for `N/C(=N\OC(=O)c1ccc(F)cc1)c1nonc1N`?
TROY signal inh: -70; LMP1 NFkB inh: 8; LGR2 inh: -35; PAX8 inh HTS: -10; TWEAK Fn14 block: -14; EWS-Fli block: -11

What do the screens show for `C[C@@H]1CN([C@H](C)CO)C(=O)c2c(c3ccccc3n2C)-c2ccccc2CO[C@@H]1CN(C)C`?
LGR2 inh: -9; PAX8 inh HTS: 88*; EWS-Fli block: 8

What do the screens show for `Cc1ccc(NC2=C(N3CCCCC3)C(=O)c3ccccc3C2=O)cc1`?
TROY signal inh: 27; LMP1 NFkB inh: -2; LGR2 inh: -15; TWEAK Fn14 block: 64*

Results for C[C@H](CO)N1C[C@H](C)[C@H](CN(C)S(=O)(=O)c2ccc(Cl)cc2)Oc2ccc(NS(C)(=O)=O)cc2CC1=O ?
LGR2 inh: 8; PAX8 inh HTS: -2; EWS-Fli block: -8

What do the screens show for `Cc1ccc(S(=O)(=O)Nc2ccc3c(c2)C(=O)N([C@H](C)CO)C[C@H](C)[C@@H](CN(C)C(=O)Nc2ccc4c(c2)OCO4)OCCCC[C@H](C)O3)cc1`?
LGR2 inh: 5; PAX8 inh HTS: 0; EWS-Fli block: 5

What do the screens show for `COCCCNC(=O)c1cc(-c2cccnc2)nc2ccccc12`?
TROY signal inh: 57*; LMP1 NFkB inh: -5; LGR2 inh: 5; PAX8 inh HTS: -4; TWEAK Fn14 block: 30; EWS-Fli block: 3

How did O=C(/C=C/c1ccco1)Nc1nc(-c2ccccc2)cs1 do in these assays?
TROY signal inh: -51; LMP1 NFkB inh: -23; LGR2 inh: -18; PAX8 inh HTS: 98*; TWEAK Fn14 block: 12; EWS-Fli block: -111

How did O=C(Nc1ccccc1)C1COc2ccccc2O1 (configuration not stated) do in these assays?
TROY signal inh: -16; LMP1 NFkB inh: -2; LGR2 inh: -9; PAX8 inh HTS: 7; TWEAK Fn14 block: 80*; EWS-Fli block: -27
